# Screening results as filed in PubChem.
# NPSR antag: neuropeptide S receptor (human) antagonism, cAMP; Q6W5P4; hit rate 1% among 220,000; CHO-NPSR cells, cAMP TR-FRET, antagonist mode; Potency, µM (highest dose often 38.3 µM), inactives show at the highest dose activity change, negative = inhibition, hits mostly inhibitors; also: nearly all actives have a fitted effect of over 50% in size
# Target sequence (Q6W5P4 whole entry, looked up): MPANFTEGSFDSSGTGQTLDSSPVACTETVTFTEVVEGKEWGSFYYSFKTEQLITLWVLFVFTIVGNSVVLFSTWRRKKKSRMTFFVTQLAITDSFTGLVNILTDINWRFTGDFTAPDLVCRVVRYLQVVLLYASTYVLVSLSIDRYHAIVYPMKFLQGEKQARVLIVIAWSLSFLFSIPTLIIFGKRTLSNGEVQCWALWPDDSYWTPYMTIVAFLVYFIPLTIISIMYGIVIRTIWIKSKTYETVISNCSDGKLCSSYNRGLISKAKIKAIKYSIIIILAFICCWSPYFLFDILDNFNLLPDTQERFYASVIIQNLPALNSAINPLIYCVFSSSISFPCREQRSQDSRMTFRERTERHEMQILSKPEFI
# RORgamma inh: blocks mouse ROR gamma transcriptional activity | hit rate 5.4% among 310,000 | P51450 | Potency, µM (titrated, usually from 53.6 µM), for inactives: top-dose activity change, negative = inhibition, usual class: inhibitors | Drosophila S2 Gal4-RORgamma UAS-luciferase reporter, 20 h | AID 2551; also: nearly all actives have a fitted effect of over 60% in size
#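 Compounds are pin-transferred onto Drosophila Schneider cells expressing a copper-inducible Gal4–ROR gamma transactivation domain fusion. After 1 hr, copper sulfate is added to 700 uM final; luciferase is read 20 hr later.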
# B2AR arrestin: agonists driving beta-arrestin recruitment to human beta2-adrenergic receptor | hit rate 0.02% among 330,000 | Potency, µM (top dose mostly 46.1 µM), for inactives: at the top dose activation, actives largely listed as activators | beta-arrestin recruitment to beta2AR, cell-based reporter | P07550;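 also: 0% = DMSO controls and full agonism = EC100 isoproterenol or metaproterenol; nearly all actives have a fitted effect of over 65% in size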
# Gal4-VP16 FLuc: counter-screen for ROR gamma inhibitors: Gal4-VP16 reporter; AID 2546; hit rate 3.5% among 310,000; Potency, µM (titrated, usually from 53.6 µM), for the others: at the highest dose activity, negative = inhibition, actives largely listed as inhibitors; Drosophila S2 Gal4-VP16 UAS-luciferase, luminescence, 20 h;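 also: Gal4-VP16 expression switched on by copper sulfate through the metallothionein promoter; nearly all actives have a fitted effect of over 50% in size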
# * hit, by the source's call; ? = inconclusive; . = no result shown; [ ] = remark or other dose. The list is not random: actives were taken first. Their share in the collection is about 5.7%. Calls follow the shape of the dose curve; as a rule, active = well fitted curve in the direction sought with a large enough effect; inconclusive = small, poorly fitted or top-dose-only effect, or another doubt; inactive = no such curve, though single readings can be large; an effect the other way counts as inactive or inconclusive. Unless noted, % is scaled to controls: 0 for no effect and ±100 for the full control effect; potency is read from the fitted curve at half-maximal effect.
SMILES,NPSR antag,RORgamma inh,B2AR arrestin,Gal4-VP16 FLuc
CCN(CC)S(=O)(=O)c1ccc(C(=O)Nc2nnc(-c3ccco3)o2)cc1,-28%,0.56µM*,0%,1.3µM*
CN1CCN(C(=S)NC(=O)/C=C/c2ccccc2)CC1,-4%[46.1 µM],11µM*,0%,?
O=C(N/N=C1/CC2CCC1C2)c1cc2ccccc2cc1O (stereo unspecified),.,0.89µM*,0%,0.79µM*
O=C(Nc1nccs1)c1ccc2ccccc2n1,.,7.1µM*,?,?
COCc1cc(CN2CCCC2)c(O)c2ncccc12,-22%[46.1 µM],10µM*,?,8.9µM*
C/C=C1\CC2C=CC1C2 (stereo unspecified),.,-7%,.,-8%
Cc1oc(-c2ccccc2Cl)nc1CSCC(=O)O,-4%[46.1 µM],-127%,0%,7.9µM*
O=C1/C(=C/c2c[nH]c3ccccc23)CCC/C1=C\c1c[nH]c2ccccc12,-43%,11µM*,1%,?
CCOc1ncccc1C(=O)OCC(=O)c1cccc(Br)c1,-3%,1%,0%,-5%
CN(C)CCn1c2ccccc2c2nc3ccc([N+](=O)[O-])cc3cc21,-18%,7.9µM*,0%,11µM*
CCOC(=O)c1cnc(-n2nc(C)cc2C)nc1N1CCOCC1,-23%[46.1 µM],10%,-1%,11µM*
O=C(N/N=C/c1ccc(O)cc1)c1cncc(Br)c1,.,-16%,0%,-3%
CCOC(=O)N1CCN(S(=O)(=O)c2ccc(C(=O)Nc3nnc(C)o3)cc2)CC1,2%,?,-2%,?
COC(=O)c1c(NC(=O)COC(=O)c2ccc(O)cc2)sc2c1CCCCC2,?,?,0%,18µM*
O=C(Nc1ccccn1)c1ccc2ccccc2n1,-4%[46.1 µM],10µM*,5%,?
CCn1c(CSCc2ccc(Cl)cc2)n[nH]c1=S,-11%,2.2µM*,5%,7.1µM*
CNC(=S)NNC(=O)c1ccc(C(C)(C)C)cc1,5%,2.2µM*,0%,?
COc1ccc(C(=O)NC(=S)Nc2cccnc2)cc1[N+](=O)[O-],-11%,?,0%,-11%
O=C(CN(C(=O)CCC(=O)Nc1nccs1)c1cccc(F)c1)NCc1ccc(F)cc1,.,35µM*,0%,-5%
COCCCn1c(=S)[nH]c2sc3c(c2c1=O)CCCS3,7.9µM*,1µM*,1%,2.8µM*
CC(C)NC(=S)Nc1ccc(Oc2ccccc2)cc1,-22%[46.1 µM],?,9%,-17%
Cc1[nH]n(C(N)=S)c(=O)c1N=Nc1cc(C(F)(F)F)ccc1Cl,.,0.56µM*,0%,?
CC(=O)c1c(C)[nH]c(C(=O)COC(=O)CCCOc2ccccc2)c1C,4%,14%,0%,3%
O=C(CCc1ccccc1)NNC(=S)NCc1ccc(Cl)cc1,.,1.1µM*,-1%,?
CC(C)COC(=O)c1cccc2c1-c1ccccc1/C2=N\O,?,?,-1%,11µM*
SMILES,NPSR antag,RORgamma inh,B2AR arrestin,Gal4-VP16 FLuc
COc1ccc(C2=Nn3c(nnc3-c3cc(OC)ccc3OC)SC2)c(OC)c1,.,23%,.,-5%
CC(C)C[C@H](NC(=O)c1nc[nH]c1C(=O)N1CCN(c2ccccc2)CC1)C(=O)OC(C)(C)C,0%,13µM*,0%,?
CSc1ccccc1NC(=S)N/N=C/c1cccn1Cc1ccc(F)cc1,-29%,?,0%,?
Cc1ccc(S(=O)(=O)c2c(C)nn(-c3ccccc3)c2OC(=O)c2ccc(Br)o2)cc1,-3%,-7%,0%,-3%
COc1ccc(C(=O)CC(=O)C(=O)Nc2cc(C)ccc2C)cc1,.,7.1µM*,0%,10µM*
Cc1cc(C)n(-c2ccc(C(=O)N3CCC(CO)(Cc4ccccc4)CC3)cc2)n1,21%,2.5µM*,0%,?
CCCCOc1ccc(-c2nnc(-c3ccncc3)o2)cc1,0%[46.1 µM],22%,-4%,2%
Cc1cc(C)c2c(N)c(S(=O)(=O)c3ccccc3)sc2n1,8%[46.1 µM],1%,-1%,?
O=C(Nc1ccccc1C(=O)N/N=C/c1ccc(F)cc1)c1ccccc1Br,-13%[46.1 µM],10µM*,0%,?
COCCN(C(=O)CCC(=O)Nc1cc(C)on1)C(C(=O)NC1CCCC1)c1ccc(C(C)C)cc1 (stereo unspecified),.,17%,0%,-10%
CC(C)CN1CCc2nc(-c3ccccc3)c3c(c2CC1)COC(C)C3 (stereo unspecified),.,2%[10 µM],.,3%[10 µM]
O=C(N/N=C/C1CC2C=CC1C2)c1ccccc1O (stereo unspecified),12%,4.5µM*,0%,?
COc1ccc(-c2n[nH]c(=S)n2C2CCCCC2)cc1,0%[46.1 µM],3.2µM*,0%,7.1µM*
Oc1cccc(-c2nc3ccccc3s2)c1,-5%[46.1 µM],?,0%,10µM*
C/C=C/c1ccc(O)c(OC)c1,.,-3%[10 µM],-1%,2%
COC(=O)[C@@]1(Cc2ccc(F)cc2)[C@H]2c3cc(C(=O)N(C)C)n(Cc4cc(F)c(F)c(F)c4)c3C[C@H]2CN1C(=O)c1ccccc1,.,-2%,.,-5%
CCOC(=O)CC/C(C)=N\N=C1\SC(CC(=O)O)C(=O)N1c1ccccc1 (stereo unspecified),-2%,43%,0%,3%
CSc1nc2nc3c(cc2c(=O)n1-c1ccccc1C)CCCC3,-38%,-15%,-1%,5µM*
Cc1ccc(-n2c(CC#N)n[nH]c2=S)c(C)c1,17%,-41%,0%,-11%
Cn1cccc1C(=O)N1CCC2(CCCN(c3ccccc3)C2)CC1,.,9%,.,-7%
Cc1ccc(C)n1-c1ccccc1N,5%[46.1 µM],14µM*,-1%,13µM*
COc1ccc2sc(N(CCCN(C)C)C(=O)c3ccc(S(=O)(=O)N4CCc5ccccc5C4)cc3)nc2c1,.,.,3%,.
C/C(=N\NC(=O)c1ccccc1-n1cccc1)C1CC1,15%,-15%,-1%,1%
Cc1ccc2nc(-c3ccc(NC(=O)Cc4cccs4)cc3)[nH]c2c1,-18%[46.1 µM],?,0%,?
O=C(O)c1ccc2c(c1)C(=O)N([C@H](Cc1ccc(O)cc1)C(=O)O)C2=O,.,-7%,0%,-6%
SMILES,NPSR antag,RORgamma inh,B2AR arrestin,Gal4-VP16 FLuc
C[C@@H](O)[C@@H]1C(=O)N2C(C(=O)O)=C([C@H]3CCCO3)S[C@H]12,.,13%,.,2%
Oc1cc(Nc2ccc(N3CCCCC3)cc2)cc2cccnc12,.,.,0%,.
COCc1cc(=O)[nH]c(Nc2nc3ccccc3o2)n1,-20%[46.1 µM],3.5µM*,0%,?
O=S(=O)(c1ccccc1)N1N=C(c2ccc(O)cc2)CC1c1ccco1 (stereo unspecified),.,-20%,0%,20µM*
COc1cccc(C(=O)NC(=S)Nc2ccc(N3CCCC3)cc2)c1,-14%[46.1 µM],2µM*,5%,8.9µM*
CCCCCCN(CCCCCC)C(=O)Cc1c(-c2ccc(Cl)cc2)[nH]c2ccc(Cl)cc12,.,-2%,.,3%
CC(C)CCNC(=S)Nc1ccc(Br)cc1,-38%,3.5µM*,-1%,10µM*
CCOC(=O)N1CCN(C(=S)NC(=O)c2ccnn2C)CC1,9%,?,-2%,32µM*
O=S(=O)(c1ccc(Cl)c(NC(=S)N/N=C/c2c(F)cccc2F)c1)N1CCOCC1,-24%[46.1 µM],2µM*,-1%,1.8µM*
O=C(Nc1ccc(N=Nc2ccccc2)cc1)c1cccc(Cl)c1,-26%[46.1 µM],-32%,0%,?
COc1ccc(-c2nn(-c3ccccc3)cc2C(=O)n2nnc3ccccc32)cc1,10µM*,-1%,0%,2%
Cc1ccc(S(=O)(=O)N(C)C)cc1NC(=O)COC(=O)c1ccc2c(=O)n3c(nc2c1)CCC3,.,.,0%,.
O=C(NNC(=O)c1ccccc1OCc1ccccc1)c1ccccc1F,.,-17%,0%,-14%
